Data on eight molecules can be found in PubChem BioAssay (NCI).

Among the test systems are DU-145 prostate; K-562 leukemia; MALME-3M melanoma; MDA-MB-231 breast; RXF 393 renal; SF-268 CNS; SF-295 CNS; SF-539 CNS; UACC-257 melanoma; M14 melanoma; HCT-15 colon; HT29 colon; SNB-75 CNS; SNB-19 CNS; U251 CNS; PC-3 prostate; SK-MEL-5 melanoma; UACC-62 melanoma; LOX IMVI melanoma; SK-MEL-28 melanoma.
What all share (assay): NCI-60 one-dose screen, 48 h (100 = growth as untreated, 0 = no growth, -100 = all killed)
Conditions in all cases: 10 µM unless noted

SMILES strings stand for the structures. About 83,000 compounds went through this panel and 20% of them were active in at least one assay; those are over-represented in the sample as a whole.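 Percent growth is the endpoint: 0 to 100 indicates growth inhibition (40 means 60% inhibition), 0 means no net growth, and negative values indicate cell death.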 Values without a mark were called inactive. Active and inactive are the calls of the source. Rule for the calls: active = growth percent below 10; inactive = the rest.

As to `Cc1ccc(Nc2nnc(-c3c[nH]c4ccccc34)o2)c(C)c1`, the growth with DU-145 prostate is 16.5%; with K-562 leukemia, 6.22% (active); in the assay with MALME-3M melanoma, 39.1%; in the assay with MDA-MB-231 breast, -1.28% (active); in the assay with RXF 393 renal it was -11.9% (active); in the assay on SF-268 CNS, 32.5%. For the same molecule, the growth in the assay with SF-295 CNS is 9.91% (active); in the assay on SF-539 CNS, -32.4% (active); in the assay with UACC-257 melanoma it was 60.9%; in the assay on M14 melanoma, 15.6%; in the assay with HCT-15 colon, 8.92% (active); in the assay with HT29 colon it was -37.9% (active). Besides, the growth with SNB-75 CNS is 27.3%; in the assay with SNB-19 CNS it was 31.3%; in the assay with U251 CNS it was 5.02% (active); in the assay on PC-3 prostate, 28.7%; in the assay on SK-MEL-5 melanoma, 6.62% (active); in the assay with UACC-62 melanoma, 7.3% (active). For the same molecule, the results for the growth in the assay with LOX IMVI melanoma and in the assay with SK-MEL-28 melanoma were 1.68% (active) and 54.5%, respectively.

In the case of `O=C(c1cc2cc(OCCCN3CCC3)ccc2[nH]1)N1C[C@@H](CCl)c2c1cc(OCc1ccccc1)c1ccccc21`, the growth with DU-145 prostate is -29.5% (active); with K-562 leukemia it was 0.535% (active); with MALME-3M melanoma, -73.9% (active); with MDA-MB-231 breast, -41.4% (active); in the assay with RXF 393 renal, -80.8% (active); in the assay with SF-268 CNS it was 0.226% (active). In addition, the growth in the assay on SF-295 CNS was -4.45% (active); in the assay with SF-539 CNS it was -79.8% (active); in the assay with UACC-257 melanoma, -23.1% (active); in the assay on M14 melanoma, -79.3% (active); in the assay on HCT-15 colon, -21.1% (active); in the assay on HT29 colon it was -25.2% (active). Moreover, the growth in the assay with SNB-75 CNS is -79.5% (active); with SNB-19 CNS, -12.1% (active); in the assay with U251 CNS, -80.7% (active); with PC-3 prostate it was -21.4% (active); in the assay with SK-MEL-5 melanoma, -23.2% (active); with UACC-62 melanoma it was -82.6% (active). The growth with LOX IMVI melanoma was -94.2% (active); in the assay with SK-MEL-28 melanoma it was -45.8% (active).

As for `Cc1cccc(C)c1Nc1nnc(-c2c[nH]c3ccccc23)o1`, the growth was 107% in the assay on DU-145 prostate; 98.4% in the assay with K-562 leukemia; 78.4% in the assay on MALME-3M melanoma; 79.1% in the assay with MDA-MB-231 breast; 108% in the assay with RXF 393 renal; 104% in the assay with SF-268 CNS. Besides, the growth in the assay with SF-295 CNS was 96%; in the assay with SF-539 CNS, 94.1%; in the assay on UACC-257 melanoma, 95.7%; with M14 melanoma, 102%; in the assay with HCT-15 colon it was 97.6%; with HT29 colon, 104%. Besides, the growth with SNB-75 CNS was 88%; with SNB-19 CNS, 97.5%; in the assay with U251 CNS it was 95.6%; in the assay on PC-3 prostate it was 76.3%; in the assay with SK-MEL-5 melanoma it was 94.1%; in the assay with UACC-62 melanoma, 83.2%. In addition, the growth with LOX IMVI melanoma is 83.9%; in the assay on SK-MEL-28 melanoma it was 105%.

With `C#CCN(C)CCCOc1ccc(N(C)C(=O)c2cc(C(C)C)c(O)cc2O)cc1Cl`, the growth was 24.3% in the assay on DU-145 prostate; 3.57% (active) with K-562 leukemia; -27.8% (active) with MALME-3M melanoma; -15.8% (active) in the assay with MDA-MB-231 breast; 22.3% with RXF 393 renal; 41.4% in the assay on SF-268 CNS. The growth in the assay on SF-295 CNS is 6.57% (active); in the assay with SF-539 CNS, 17.3%; with UACC-257 melanoma it was 9.35% (active); in the assay on M14 melanoma, 0.868% (active); in the assay on HCT-15 colon, 4.84% (active); in the assay with HT29 colon it was 9.18% (active). Also, the growth is 26.2% in the assay on SNB-75 CNS; 22.1% in the assay on SNB-19 CNS; 11.4% in the assay on U251 CNS; 20% with PC-3 prostate; -94.4% (active) in the assay on SK-MEL-5 melanoma; -17.6% (active) in the assay with UACC-62 melanoma. In addition, the growth is -89.2% (active) in the assay with LOX IMVI melanoma and 15.9% in the assay with SK-MEL-28 melanoma.

Turning to `C/C(=N\Nc1ccc(S(N)(=O)=O)cc1)c1cnn(-c2cc(=O)[nH]c3ccc(Br)cc23)c1C`, the growth is 77.9% in the assay with DU-145 prostate; 35% in the assay on K-562 leukemia; 21.7% in the assay with MALME-3M melanoma; 31.4% with MDA-MB-231 breast; 68.6% in the assay with RXF 393 renal; 57.3% in the assay with SF-268 CNS. The growth in the assay on SF-295 CNS is 91.9%; in the assay on SF-539 CNS, 41.6%; in the assay with UACC-257 melanoma, 66.3%; in the assay with M14 melanoma, 73%; with HCT-15 colon, 91.2%; with HT29 colon, 98.8%. For the same molecule, the growth in the assay on SNB-75 CNS was 22%; in the assay with SNB-19 CNS, 46%; in the assay with U251 CNS, 37.9%; in the assay with PC-3 prostate it was 58.3%; with SK-MEL-5 melanoma, 55%; in the assay with UACC-62 melanoma, 11.4%. For the same molecule, the values for the growth in the assay with LOX IMVI melanoma and in the assay with SK-MEL-28 melanoma were 38.2% and 34.7%, respectively.

As to `Cc1ccc(Cl)cc1NC(=O)N/C(N)=N/c1nc2ccccc2s1`, the growth was -35% (active) in the assay with DU-145 prostate; 4.45% (active) with K-562 leukemia; 15.6% in the assay on MALME-3M melanoma; -42.7% (active) with MDA-MB-231 breast; -28.5% (active) with RXF 393 renal; 15.4% with SF-268 CNS. The growth in the assay on SF-295 CNS was -49.6% (active); with SF-539 CNS, -51.2% (active); in the assay with UACC-257 melanoma, 44.8%; in the assay on M14 melanoma, -17.1% (active); in the assay with HCT-15 colon it was -22.4% (active); in the assay on HT29 colon, -69.5% (active). For the same molecule, the growth was -4.17% (active) with SNB-75 CNS; 12.5% in the assay on SNB-19 CNS; -43.8% (active) in the assay with U251 CNS; 2.99% (active) with PC-3 prostate; -56.9% (active) in the assay on SK-MEL-5 melanoma; -11.4% (active) in the assay on UACC-62 melanoma. Moreover, the figures for the growth in the assay with LOX IMVI melanoma and in the assay on SK-MEL-28 melanoma were -83.3% (active) and 19.6%, respectively.

Consider `N#C/C(=C/c1ccc(Cl)cc1)c1nnc(NC(=O)c2ccc(-n3c(=O)[nH]c4ccccc4c3=O)cc2)s1`, for which the growth in the assay with DU-145 prostate was 85.1%; with K-562 leukemia, 99%; in the assay with MALME-3M melanoma it was 68.2%; with MDA-MB-231 breast it was -5.08% (active); in the assay with RXF 393 renal, 20.1%; in the assay on SF-268 CNS, 73.2%. In addition, the growth in the assay with SF-295 CNS was 96.3%; in the assay on SF-539 CNS it was 24.1%; in the assay with UACC-257 melanoma, 102%; with M14 melanoma, 78.8%; with HCT-15 colon, 95.2%; in the assay on HT29 colon, 68.8%. Moreover, the growth is 53.3% with SNB-75 CNS; 51.8% in the assay on SNB-19 CNS; 27.1% in the assay on U251 CNS; 76.2% in the assay on PC-3 prostate; 27.7% in the assay with SK-MEL-5 melanoma; 67.2% with UACC-62 melanoma. In addition, the growth in the assay on LOX IMVI melanoma was 41.8%; with SK-MEL-28 melanoma, 74.9%.

In the case of `COc1cc(C2C(C(=O)OCc3ccccc3)=C(C)Nc3nc4ccccc4n32)cc(OC)c1OC` (stereo not given), the growth in the assay with DU-145 prostate is 59.3%; with K-562 leukemia it was 20.7%; in the assay on MALME-3M melanoma, -16.7% (active); with MDA-MB-231 breast, -26.7% (active); with RXF 393 renal, -39.6% (active); in the assay on SF-268 CNS, 15.1%. For the same molecule, the growth with SF-295 CNS is 3.38% (active); in the assay on SF-539 CNS, -44.5% (active); with UACC-257 melanoma it was 30.2%; in the assay with M14 melanoma, 27.1%; in the assay with HCT-15 colon, 24.8%; in the assay with HT29 colon, 37.3%. The growth with SNB-75 CNS was -38.3% (active); in the assay with SNB-19 CNS, 20.4%; in the assay on U251 CNS, 27%; in the assay on PC-3 prostate it was 51.7%; in the assay on SK-MEL-5 melanoma, 17.3%; in the assay on UACC-62 melanoma, 2.04% (active). The results for the growth in the assay on LOX IMVI melanoma and with SK-MEL-28 melanoma were 12.2% and 33.9%, respectively.
